# TDP1 cell CPT: growth inhibition of DT40 Tdp1-/-;hTDP1 cells with camptothecin (screen for TDP1 inhibitors); AID 686979; Potency, µM (highest dose often 46.2 µM), without a hit: at the top dose activity change, negative = growth inhibition, usual class: inhibitors; chicken DT40 Tdp1-/-;hTDP1 cells + 20 nM CPT, ATP luminescence, 48 h; 12% of 420,000 active; note: potency is the fitted concentration of half-maximal effect; nearly all actives have a fitted effect of over 55% in size
#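 Cell growth measured by CellTiter-Glo luminescence after a minimum 48 h, 37 C compound exposure with 20 nM CPT in Tdp1-knockout DT40 cells stably expressing hTDP1, seeded 400/well; qHTS titration format.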
# HT1080 IDH1KD tx: kills HT-1080 cells with IDH1 knockdown | HT-1080 IDH1 knockdown viability, ATP luminescence, 48 h | Potency, µM (doses to about 46.1 µM), inactives show at the top dose activity, negative = toxicity, usual class: cytotoxic | 2% of 360,000 active;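 note: potency is the fitted concentration of half-maximal effect; 0% = DMSO wells and -100% = cell-free medium wells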
#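 Viability of IDH1-knockdown HT-1080 fibrosarcoma cells was assessed by CellTiter-Glo after 48 h at 37 °C with titrated compound; concentration-effect curves were classified by fit quality and response size.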
# IL-1B inflam inh: inhibitors of inflammasome signaling (IL-1 beta secretion). THP-1 LPS/ATP IL-1B secretion, AlphaLISA, 16 h; stronger effect = lower value. activity change, % at 57.5 µM. 4.7% of 360,000 active. AID 743279; in the data active = activity change below about -50%; inconclusive = mostly about -30% to -49%
#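 THP-1 cells pretreated 1 hr with compounds (up to 57.5 uM final), then stimulated with LPS (250 ng/mL final) plus ATP (1.25 mM final); secreted IL-1B measured by AlphaLISA after 16 hr, decreased signal indicating inhibition.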
# TDP1 cell noCPT: qHTS for Inhibitors of human tyrosyl-DNA phosphodiesterase 1 (TDP1): qHTS in cells in absence of CPT | DT40 Tdp1-/- hTDP1 cells, no CPT, ATP luminescence, 48 h | Potency, µM (titrated, usually from 46.2 µM), for the others: at the top dose activity change, negative = growth inhibition, usual class: inhibitors | 15% of 420,000 active | AID 686978, 2013; note: potency is the fitted concentration of half-maximal effect; nearly all actives have a fitted effect of over 55% in size
#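 DT40 Tdp1-/-;hTDP1 cells, no CPT (DMSO vehicle only), 400 cells/well; compounds pin-transferred; ≥48 hr, 37 °C; CellTiter-Glo 30 min RT dark, luminescence read.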
# HT1080-NT tox: kills 2HG-producing HT-1080-NT fibrosarcoma cells; HT-1080-NT fibrosarcoma viability, CellTiter-Glo ATP luminescence, 48 h; Potency, µM (highest dose often 46.1 µM), without a hit: at the highest dose activity, negative = less viability, actives largely listed as cytotoxic; 1.6% of 360,000 active;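 note: NT is the 2HG producing partner of a matched IDH1 knockdown line; potency is the fitted concentration of half-maximal effect; 0% = DMSO-treated cells and -100% = media-only wells without cells; nearly all actives have a fitted effect of over 55% in size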
#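 Fibrosarcoma NT cells, 750 per well in 5% FBS RPMI, were exposed to compound for 48 hours. Viability: CellTiter-Glo luminescence.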
# * marks the source's active call; other numbers are inactive results; i = inactive; ? = inconclusive; / = not tested or not shown; ! = not active in a repeat. A selection: hits, their analogues and other compounds. The true share with any hit is near 19%. Unless noted, calls come from the whole dose curve; as a rule, active = well fitted curve in the direction sought with a large enough effect; inconclusive = small, poorly fitted or top-dose-only effect, or another doubt; inactive = no such curve, though single readings can be large; an effect the other way counts as inactive or inconclusive. Unless noted, % is set by controls: 0 for no effect and ±100 for the full control effect.
SMILES,TDP1 cell CPT,HT1080 IDH1KD tx,IL-1B inflam inh,TDP1 cell noCPT,HT1080-NT tox
CCOC(=O)c1ccc(S(=O)(=O)NNS(=O)(=O)c2ccc(C)cc2)cc1,11%,10%,-26,1%,3%
CCN1CCCC1CNC(=O)c1ccc2c(c1)N(Cc1cccc(Cl)c1)C(=O)c1ccccc1S2(=O)=O (stereo not given),-23%,?,?,-2%,?
CCN(c1ncnc2c1c(-c1ccccc1)cn2-c1ccccc1)C1CCCCC1,-20%,/,/,0%,/
O=S(=O)(NCCc1csc2nc(-c3ccccc3)nn12)c1cccs1,?,/,/,16µM*,/
Cn1c(-c2ccccc2[N+](=O)[O-])[n+](C)c2ccccc21,13µM*,?,69,5.8µM*,-7%
CCOc1ccccc1NC(=O)CSc1nnc(CNC(=O)c2c(F)cccc2Cl)o1,5%,3%,17,7%,11%
Cc1ccccc1CN1CCC(CNC(=O)C2CCCN(c3ncnc4c3nc3n4CCCCC3)C2)CC1 (stereo not given),?,?,-86*,?,?
CC1=C(C(=O)Nc2ccccc2)C2(CCCCC2)C(C#N)=C(SCC(N)=O)N1,?,6%,15,16µM*,-1%
CS(=O)(=O)N1CCC2(CCCN(c3ncccn3)C2)CC1,6%,/,/,-18%,/
COc1cc(-c2noc(-c3ccc(NCc4ccco4)c([N+](=O)[O-])c3)n2)cc(OC)c1OC,12µM*,/,/,7.3µM*,/
O=C(OCC1CCCO1)c1ccc2c(c1)N(Cc1ccc(F)cc1)C(=O)c1ccccc1S2(=O)=O (stereo not given),-23%,/,/,-13%,/
O=C(Nc1ccc(NC(=O)C2CC2)nc1)c1ccncc1,-12%,7%,-7,-13%,12%
O=[N+]([O-])c1ccc(O)c(N=Cc2sc3ccccc3c2O)c1,21µM*,?,39,12µM*,-23%
O=C(NCc1ccccc1Cl)C(=O)NCC(c1ccco1)S(=O)(=O)c1cccs1 (stereo not given),?,/,/,16µM*,/
CC1(C)CC(=O)C(N=Nc2ccc(C(F)(F)F)cc2[N+](=O)[O-])=C(O)C1,29µM*,12%,/,23µM*,11%
Cc1cnc(C(=O)NNC(=O)c2ccc(Br)cc2)cn1,3.7µM*,21µM*,77,5.8µM*,?
C[C@]12c3[nH]c4cc(-c5ccco5)ccc4c3CCN1C(=O)[C@@H](CC(=O)NCc1ccco1)C[C@@H]2C(=O)N1CCCCC1,?,-27%,?,?,-23%
COCCCn1c(=O)c2sccc2n(Cc2cc(C(=O)OC)ccc2OC)c1=O,0%,-3%,-15,-2%,4%
COc1ccc2c(c1)OCC(Cc1ccc(OC)c(OC)c1)C2=O (stereo not given),?,/,/,13µM*,/
CN(C(=O)c1cc2c(=O)oc3ccccc3c2s1)c1ccc(F)cc1,-3%,/,/,-19%,/
COc1ccc(-n2c(=O)c3ccc(C(=O)NCc4ccc(C)cc4)cc3n(CC(=O)Nc3cccc(F)c3)c2=O)cc1,13µM*,/,/,?,/
CSCCC(NS(=O)(=O)c1ccc2c(c1)oc(=O)n2C)C(=O)NCc1ccc(F)cc1 (stereo not given),-5%,/,/,-4%,/
CCC1=[N+](CC(=O)c2ccc(C)cc2)CCn2cccc21,4.1µM*,-9%,-3,5.2µM*,-15%
Cc1cccc(C)c1NC(=O)c1cc(S(=O)(=O)N2CCc3ccccc3C2)ccc1F,18µM*,/,/,?,/
CCC(C)c1ccc(NC(=S)Nc2ccc(OC)cc2)cc1 (stereo not given),23µM*,-14%,-18,16µM*,-9%
SMILES,TDP1 cell CPT,HT1080 IDH1KD tx,IL-1B inflam inh,TDP1 cell noCPT,HT1080-NT tox
COc1ccc(NC(=O)CSc2nnc(NC(=O)C3CC3)s2)cc1OC,0%,12%,-9,7%,2%
CS(=O)(=O)c1ccc(C(=O)OCC(=O)N2CCc3ccccc32)cc1[N+](=O)[O-],3.5µM*,/,/,4µM*,/
Cc1ccc(C)c2[nH]c(=O)c(CCNC(=O)c3ccc(S(=O)(=O)N4CCCC4)cc3)cc12,?,4%,?,?,4%
Cc1ccc(CNC(=O)CCCN2C(=O)CCn3nc(-c4cccn4C)cc32)cc1,-19%,/,/,?,/
COc1ccc(-c2ccc([C@H]3[C@@H]4C=CCC[C@@]4(C)C(=O)N3Cc3ccccc3)c(F)c2)cc1,?,?,-22,?,?
O=C(NCC(=O)N1CC=C(c2ccccc2)CC1)c1ccccc1Br,?,-13%,i,21µM*,-13%
CN(C1CCCCC1)S(=O)(=O)c1ccc2c(c1)c(=O)c(C(=O)O)cn2C,-19%,7%,16,-4%,0%
CC(C)c1ccc(/C=C/C(=O)Nc2nncs2)cc1,?,-29%,-6,13µM*,-21%
O=C(/C=C/c1cccs1)Nc1sc2c(c1C(=O)O)CCCC2,-1%,?,18,-6%,-28%
CC(C)(C)c1ccc(S(=O)(=O)N2CCN(CCC#N)CC2)cc1,-11%,1%,-7,-17%,-3%
CNC(=O)C1CN(C(=O)c2cccc(S(=O)(=O)N3c4ccccc4CC3C)c2)c2ccccc2O1 (stereo not given),?,-7%,11,18µM*,-2%
CC(C)CNC(C(=O)Nc1ccc([N+](=O)[O-])cc1Br)c1ccccc1 (stereo not given),-15%,-3%,7,-35%,-4%
O=C(CCc1nc2sc3c(c2c(=O)[nH]1)CCCC3)Nc1cccc(Cl)c1,?,-16%,-8,21µM*,-48%
COC(=O)Nc1sc2c(c1C(=O)NC1CC1)CCCCCC2,-22%,-9%,4,-2%,5%
CC(C)COc1ccc(C(=O)Nc2onc3c2CCCC3)cc1,13µM*,/,/,23µM*,/
CCOC1OC(=O)C(Cl)=C1Nc1ccccc1C (stereo not given),-31%,0%,-9,-27%,4%
CCn1c(C(=O)O)c(S(=O)(=O)c2ccc(Cl)cc2)c2ccccc21,-2%,-9%,43,13%,1%
CCOc1ccc(NC(=O)Cn2c(=O)cc(C)c3c(C)nn(C)c32)cc1,21µM*,/,/,8.2µM*,/
Cc1cc(OCCCn2c(CCNC(=O)C3CCCCC3)nc3ccccc32)ccc1Cl,6.5µM*,/,/,7.3µM*,/
CC1(C)SCC2C(=O)N3C(CSC3(C)C)C(=O)N21 (stereo not given),-15%,0%,34,-19%,-2%
COc1ccc(CN2C(=O)C(CC(=O)NC3CCCC3)CC(C(=O)N3CCOCC3)=C2C)cc1 (stereo not given),-16%,14%,-13,-9%,21%
